Measured values taken from PubChem BioAssay (NCI).
Where “and” joins values, the source holds several entries; their conditions need not be identical. Equal entries are not always repeated. This is part of a sample that, as a whole, favours compounds with a hit. Of some 79,000 tested, about 15% had one in any assay. Calls of active or inactive are those of the source. Rule as the data show it: active = growth inhibition above about 70%; inactive = the rest.

assay: NCI Yeast Anticancer Drug Screen. Data for the mec2-1 strain (AID 157); conditions: S. cerevisiae mec2-1 strain, at 50.0 µM, active compounds read high
Method in brief: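 Mutant yeast (mec2-1) grown with compound; growth inhibition relative to vehicle control reported.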

| SMILES | growth inhibition |
| --- | --- |
| COC(COC(N)=O)C1=C(N2CC2)C(=O)C(C)=C(N2CC2)C1=O (stereo not drawn) | 71.2% (active) |
| Cc1nc(Cl)c(CBr)c(Cl)n1 | 70.2% (active) |
| C[n+]1[se]nc2cc(C(=O)c3ccccc3)ccc21 (tested in a mixture with another compound) | 99.2% (active) |
| O=C(O)c1ccccc1.[Ag] | 93.2% (active) and 93% (active) |
| CC(=O)[O-].O=C([CH-]C(=O)c1ccccc1)c1ccccc1.O=C([CH-]C(=O)c1ccccc1)c1ccccc1.[Sm+3] | 93% (active) |
| CC(C)(Br)C(=O)C(Br)Br | 89% (active) |
| COC1(OC)C(Cl)=C(Cl)C(Cl)=C1Cl | 46.5% (inactive) |
| C=C[C@H]1CN2CC[C@H]1C[C@@H]2[C@@H](O)c1ccnc2ccccc12 | -40.6% (inactive) |
| [C-]#[O+].[C-]#[O+].[Ir].[O-]c1ccc2ccccc2c1N=Nc1ccccc1 | 69.5% (inactive) |
| O=C(Nc1ccccc1)OC(C[N+](=O)[O-])C(Cl)(Cl)Cl (stereo not drawn) | 95.8% (active) |
| [Pt].c1ccc(P(CCP(c2ccccc2)c2ccccc2)CCP(c2ccccc2)c2ccccc2)cc1 | 85.2% (active) |
| CC12CCC(C1)C(C)(C)C2OC(=O)c1ccccc1N (stereo not drawn) | 2.7% (inactive) |
| CC(=O)[O][Hg][c]1cc2c(cc1O)Cc1cc([N+](=O)[O-])ccc1-2 | 98% (active) |
| OC1(c2ccccc2)CC2CCC(C1)N2CCCC(O)(c1ccccc1)c1ccccc1 (stereo not drawn) | -2.2% (inactive) |
| ClC1=C(Cl)C(Cl)(Cl)SS1 | 91.5% (active) |
| COC(=O)C(F)C(Br)C(=O)OC (stereo not drawn) | 93% (active) |
| c1ccc2c(NCCCCCCNc3c4ccccc4nc4ccccc34)c3ccccc3nc2c1 | 73.5% (active) |
| c1ccc2c(NCCCCCCCCNc3c4ccccc4nc4ccccc34)c3ccccc3nc2c1 | 87.5% (active) |
| CN(Cc1ccccc1)CC(O)c1ccc(Cl)cc1 (stereo not drawn) | 0.75% (inactive) |

| SMILES | growth inhibition |
| --- | --- |
| Br[C](Br)(Br)[Hg][c]1ccccc1 | 89.8% (active) |
| Cc1cc(N=Nc2ccccc2C)ccc1N | 93% (active) and 91.7% (active) |
| C/C(=N\N=C(/[Se])N1CC2CCC(CC2)C1)c1ccccn1 | 90.2% (active) |
| CCCCCCCCCC[Se]C#N | 99.6% (active) |
| CNCC(O)c1ccc(O)c(O)c1.[Pt].c1ccc([PH+](c2ccccc2)c2ccccc2)cc1.c1ccc([PH+](c2ccccc2)c2ccccc2)cc1 | 98.8% (active) |
| CCN(CC)CC.CCOc1ccc(NC(=O)N=C=[N-])cc1.[CH-]1CCCCC1.[CH-]1CCCCC1.[CH-]1CCCCC1.[Cl-].[Sn+4] | 88.4% (active) |
| Cc1cc(N(C)C)c2ccccc2[n+]1CCCCCCCCCC[n+]1c(C)cc(N(C)C)c2ccccc21 | 91.8% (active) |
| CCC[CH2][Sn]1([CH2]CCC)[O]CC(CN2CCCC2)[O]1 (stereo not drawn) | 87.3% (active) |
| N#Cc1ccc([Se]c2ccccc2)cc1 | 54.1% (inactive) |
| O=c1ssc(Cl)c1Cl | 89.2% (active) |
| Cc1ccc(P(c2ccc(C)cc2)c2ccc(C)cc2)cc1 | 9.9% (inactive) |
| O=C(O)c1ccccc1[Se][Se]c1ccccc1C(=O)O | 10.8% (inactive) |
| CC1CC(C)CC(C)C(O)/C(C#N)=C/C=C/CC(C2CCCC2C(=O)O)OC(=O)CC(O)C(C)C1 (stereo not drawn) | 94.5% (active) |
| CCC[CH2][Pb]([Cl])([CH2]CCC)[CH2]CCC | 92% (active) |
| CNC(Cc1ccccc1)c1ccc(OC)c(OC)c1 (stereo not drawn) | 4.05% (inactive) |
| CC1C(=O)OCC1(C)O (stereo not drawn) | -11.7% (inactive) |
| O=C(Nc1ccccc1)c1cc([N+](=O)[O-])ccc1O | 92% (active) |
| N=P(c1ccccc1)(c1ccccc1)c1ccccc1 (tested in a mixture with another compound) | 17.3% (inactive) |

same assay, conditions: S. cerevisiae mec2-1 strain, at 100.0 µM, active compounds read high

| SMILES | growth inhibition |
| --- | --- |
| O=C(O)c1ccccc1.[Ag] | 99% (active) |
| CC(=O)[O-].O=C([CH-]C(=O)c1ccccc1)c1ccccc1.O=C([CH-]C(=O)c1ccccc1)c1ccccc1.[Sm+3] | 98% (active) |
| C=C[C@H]1CN2CC[C@H]1C[C@@H]2[C@@H](O)c1ccnc2ccccc12 | -5% (inactive) |
| [Pt].c1ccc(P(CCP(c2ccccc2)c2ccccc2)CCP(c2ccccc2)c2ccccc2)cc1 | 94% (active) |
| CC12CCC(C1)C(C)(C)C2OC(=O)c1ccccc1N (stereo not drawn) | 39% (inactive) |
| OC1(c2ccccc2)CC2CCC(C1)N2CCCC(O)(c1ccccc1)c1ccccc1 (stereo not drawn) | 37% (inactive) |
| COC(=O)C(F)C(Br)C(=O)OC (stereo not drawn) | 99% (active) |
| CCCCCCCCCC[Se]C#N | 77% (active) |
| CNCC(O)c1ccc(O)c(O)c1.[Pt].c1ccc([PH+](c2ccccc2)c2ccccc2)cc1.c1ccc([PH+](c2ccccc2)c2ccccc2)cc1 | 97% (active) |
| Cc1ccc(P(c2ccc(C)cc2)c2ccc(C)cc2)cc1 | 32% (inactive) |
| CC1CC(C)CC(C)C(O)/C(C#N)=C/C=C/CC(C2CCCC2C(=O)O)OC(=O)CC(O)C(C)C1 (stereo not drawn) | 98% (active) |
